# In PubChem BioAssay (NCATS):
# Results filed as inconclusive are left out. Entries that show only a call come without a potency. Calls of active or inactive are those of the source. Unless noted, the call rests on the fitted dose curve; in most records, active means well fitted curve in the direction sought with a large enough effect; inconclusive means small, poorly fitted or top-dose-only effect, or another doubt; inactive means no such curve, though single readings can be large; an effect the other way counts as inactive or inconclusive.
# Key:
# [1] = biological target: ATP-dependent 6-phosphofructokinase (Trypanosoma brucei brucei) (UniProt O15648); assay: qHTS Assay to Find Inhibitors of T. brucei phosphofructokinase: hit validation (AID 492961); further: potency means the concentration at half of the fitted maximal effect
# In short: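 Inhibition of parasite PFK is measured as reduced ADP formation, quantified via luciferase after ATP depletion. Assay used 0.1 mM ATP, 0.5 mM F6P, 1.25 nM enzyme, 45 min incubation.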
# [2] = biological target: Chromobox protein homolog 1 (Homo sapiens) (UniProt P83916); assay: qHTS Validation Assay for Inhibitors of HP1-beta Chromodomain Interactions with Methylated Histone Tails (AID 488953); further: nearly all actives have a fitted effect of over 50% in size; further: potency means the concentration at half of the fitted maximal effect
# In short: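 AlphaScreen proximity readout: streptavidin donor and Ni-chelate acceptor beads, 10 ug/mL final, 30 min dark, RT. Complex of 50 nM HP1-beta and 50 nM b-H3(1-18)K9me3 formed 30 min, then compound-treated 30 min; PBS pH 7.4/0.01% Tween-20.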
# [3] = biological target: D(1A) dopamine receptor (Homo sapiens) (UniProt P21728); assay: HTS Assay for Allosteric Agonists of the Human D1 Dopamine Receptor: Primary Screen for Potentiators (AID 488982); further: potency means the concentration at half of the fitted maximal effect
# In short: (§1)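 Tetracycline-induced HEK293 Trex D1 cells with forced coupling to calcium, loaded with no-wash calcium dye; kinetic fluorescence read 180 s after compound addition for agonism, then a further 180 s after an EC20 dopamine challenge for potentiation.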
# [4] = biological target: ATPase family AAA domain-containing protein 5 (Homo sapiens) (UniProt Q96QE3); assay: Validation screen for small molecules that inhibit ELG1-dependent DNA repair in human embryonic kidney (HEK293T) cells expressing luciferase-tagged ELG1 (AID 493107); further: nearly all actives have a fitted effect of over 70% in size; further: potency means the concentration at half of the fitted maximal effect
# In short: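 ELG1-luciferase HEK293T reporter; 5-fluorouridine + compound/DMSO, 16 hr, 37 °C, 5% CO2; ONE-Glo 30 min RT; luminescence read, qHTS format.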
# [5] = biological target: Thioredoxin reductase 1, cytoplasmic (Rattus norvegicus) (UniProt O89049); assay: qHTS Assay for Inhibitors of Mammalian Selenoprotein Thioredoxin Reductase 1 (TrxR1) (AID 488773); settings: Potency: inhibition; further: nearly all actives have a fitted effect of over 40% in size; further: potency means the concentration at half of the fitted maximal effect
# In short: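 Inhibition is scored from the loss of NADPH fluorescence between first and last reads of an 8-min kinetic run. Selenite (400 uM) was the substrate, added after 15 min compound preincubation at room temperature.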
# [6] = biological target: Flap endonuclease 1 (Homo sapiens) (UniProt P39748); assay: qHTS Validation Assay for the Inhibitors of Human Flap endonuclease 1 (FEN1) (AID 488816)
# In short: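 Enzyme reagent 10 nM; cpds pinned; 15 min RT preinc.; substrate 50 nM final; reads t=0 and 15 min; no-enzyme buffer wells as neg. control; normalized data, 4-parameter Hill fit.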
# [7] = biological target: Thyrotropin receptor (Homo sapiens) (UniProt P16473); assay: qHTS Assay for Antagonists of the Thyroid Stimulating Hormone Receptor (AID 488980); further: series mostly up to about 58 µM
# In short: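 Inhibition of cAMP raised by EC80 TSH (4 nM final) was read by HTRF, with lysate cAMP competing against cAMP-d2 for cryptate antibody after 30 min at room temperature. The cells were transfected HEK293 held in phosphodiesterase inhibitor RO 20-1724 at 70 uM.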
# [8] = biological target: Galactokinase (Homo sapiens) (UniProt P51570); assay: qHTS Validation Assay for Inhibitors of Human Galactokinase (GALK) (AID 493189)
# In short: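 Inhibition was measured as remaining ATP, detected by luciferase luminescence after a 1 h room-temperature reaction. Final conditions: 5 nM GALK, 100 uM galactose, 35 uM ATP, pH 8.0 HEPES buffer.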
# [9] = Validation screen for small molecules that induce DNA re-replication in SW480 colon adenocarcinoma cells (AID 504364)
# In short: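 Read-out: total Hoechst intensity of nuclei by fluorescence scanning imager; hits raise the fraction of nuclei with elevated DNA content. Cells received compound for 48 hr at 37 C before a 40 min stain.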
# [10] = biological target: Thioredoxin reductase 1, cytoplasmic (Rattus norvegicus) (UniProt O89049); assay: qHTS Assay for Substrates of Mammalian Selenoprotein Thioredoxin Reductase 1 (TrxR1) (AID 488772);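 further: series mostly up to about 57 µM; a drop in NADPH fluorescence below the no-compound background marks a TrxR1 substrate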
# In short: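 In this dual-purpose format, potential substrates are identified from the first fluorescence read after selenite addition, not from the 8-minute delta. Rat enzyme is preincubated with NADPH and then with compound at ~22 deg C.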
# [11] = biological target: Methanococcus maripaludis chaperonin (MmCpn) (UniProt Q6LX38); assay: High-Throughput Screening for Modulators of Cytosolic Chaperonin Activity: MmCpn Primary Screen (AID 488978);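 further: 50 nM MmCpn enzyme hydrolysing 30 µM ATP at 37 °C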
# In short: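 ATPase activity of 50 nM MmCpn was assayed with 30 uM ATP, 10 minutes at 37C, after a 5 min compound preincubation at room temperature. ADP production was read as HTRF emission at 590 and 665 nm.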
# [12] = biological target: Transient receptor potential cation channel subfamily V member 1 (Homo sapiens) (UniProt Q8NER1); assay: HTS Assay for Compounds that Act as Enhancers of the Vanilloid Receptor 1 (AID 488979)
# In short: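 TRPV1 cells loaded with Fluo-8 calcium dye; compound added and Ca2+ signal (ex 480/em 520 nm) followed 3 min, then capsaicin at EC20 added and read 2 more min to detect enhancement.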
# [13] = biological target: D(1A) dopamine receptor (Homo sapiens) (UniProt P21728); assay: HTS Assay for Allosteric Agonists of the Human D1 Dopamine Receptor: Primary Screen for Agonists (AID 488981)
# In short: as §1
# [14] = biological target: D(1A) dopamine receptor (Homo sapiens) (UniProt P21728); assay: HTS Assay for Allosteric Agonists of the Human D1 Dopamine Receptor: Primary Screen for Antagonists (AID 488983);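 further: calcium flux response to an EC80 dopamine challenge measured with no-wash dye; nearly all actives have a fitted effect of over 65% in size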; further: potency means the concentration at half of the fitted maximal effect
# In short: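 Calcium flux readout, no-wash dye, inducible HEK293 T-REx D1 line (force-coupled). Compound added after 10 s baseline, 180 s kinetic read; then dopamine at EC80, further 180 s read.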
# [15] = Validation screen for small molecules that induce genotoxicity in human embryonic kidney (HEK293T) cells expressing luciferase-tagged ELG1 (AID 493106)
# In short: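 qHTS format; 2,000 HEK293T ELG1-luc cells/well; 23 nL compound via pin tool; 16 hr, 37 °C/5% CO2; ONE-Glo, 30 min RT; luminescence read.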
# [16] = biological target: Thyrotropin-releasing hormone receptor (Homo sapiens) (UniProt P34981); assay: qHTS for Small Molecule Agonists and Allosteric Enhancers of Human TRH Receptor: Validation Screen for Agonists (AID 493127;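 active means calcium activation more than 3 SD above the typical response in the agonist read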;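 further: intracellular calcium rise by fluo-8 fluorescence before TRH EC20 addition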); settings: TRH receptor agonist cell assay; at 2 µM; stronger effect = higher value
# In short: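 Read-out: intracellular calcium release measured kinetically by FDSS (fluo-8, ex 480/em 530 nm), 1 reading/s after a 10-cycle baseline. TRHR cells, 2000/well, cultured 18 h at 33.5C, dye-loaded at room temp. Compound-evoked positive calcium signal flags agonists.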
# [17] = Nrf2 qHTS screen for inhibitors: Validation (AID 493153; active means well fitted inhibition curve with a large enough effect in the main read-out, with a control signal flat, not every such curve was filed as active); settings: viability change: measured here: cytotoxicity max response
# In short: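 Concentration-response test in A549 ARE_Fluc reporter cells (5% FBS OPTI-MEM), compound exposure 18-24 h at 37°C, 5% CO2. Cell viability measured first by CellTiter-Fluor fluorescence; ARE-driven luciferase luminescence then measured as Nrf2 activity.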
# [18] = biological target: Peptidyl-prolyl cis-trans isomerase NIMA-interacting 1 (Homo sapiens) (UniProt Q13526); assay: qHTS Validation Assay to Find Inhibitors of Pin1 (AID 504536; active means well fitted inhibition curve with a large enough effect in the polarisation, with a control signal flat, not every such curve was filed as active; the % refers to the polarisation)
# In short: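 Fluorescence polarization competition: compounds (titration) displace HiFluor-488-labeled Pin1-1b peptide from Pin1 (0.3 uM final) in pH 7.5 HEPES buffer with DTT, 10 min at room temperature; %Activity normalized to no-enzyme wells, curves fitted.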
# [19] = biological target: Phosphoglycerate kinase, glycosomal (Trypanosoma brucei brucei) (UniProt P07378); assay: qHTS Validation Assay to Find Inhibitors of Phosphoglycerate Kinase (AID 504547)
# In short: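 Compounds are pinned into the substrate/PGK mixture, and GAPDH (100nM final) is added to start the reaction by producing 1,3-BPG. After 60 minutes at room temperature, Kinase-Glo Plus is added and luminescence is measured 10 minutes later.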
# [20] = qHTS for Inhibitors of Cell Surface uPA Generation: Validation Assay (AID 493164);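 further: RAW 264.7 macrophage cells exposed to compound for 18 h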
# In short: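 Compounds are titrated over seven points (2.45 nM–38.3 uM final) onto pre-plated RAW 264.7 cells and incubated for 18 h. Retained intracellular ATP, measured with ATP-Lite, indicates blocked lethal factor entry.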
# Peptidyl-prolyl cis-trans isomerase NIMA-interacting 1 (Homo sapiens), sequence (Q13526 whole entry, looked up): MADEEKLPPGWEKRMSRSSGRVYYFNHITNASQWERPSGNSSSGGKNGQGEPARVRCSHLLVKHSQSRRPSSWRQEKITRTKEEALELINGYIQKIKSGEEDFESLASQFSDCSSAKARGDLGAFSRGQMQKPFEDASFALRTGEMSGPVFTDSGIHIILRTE
# Methanococcus maripaludis chaperonin (MmCpn), sequence (Q6LX38 1-543): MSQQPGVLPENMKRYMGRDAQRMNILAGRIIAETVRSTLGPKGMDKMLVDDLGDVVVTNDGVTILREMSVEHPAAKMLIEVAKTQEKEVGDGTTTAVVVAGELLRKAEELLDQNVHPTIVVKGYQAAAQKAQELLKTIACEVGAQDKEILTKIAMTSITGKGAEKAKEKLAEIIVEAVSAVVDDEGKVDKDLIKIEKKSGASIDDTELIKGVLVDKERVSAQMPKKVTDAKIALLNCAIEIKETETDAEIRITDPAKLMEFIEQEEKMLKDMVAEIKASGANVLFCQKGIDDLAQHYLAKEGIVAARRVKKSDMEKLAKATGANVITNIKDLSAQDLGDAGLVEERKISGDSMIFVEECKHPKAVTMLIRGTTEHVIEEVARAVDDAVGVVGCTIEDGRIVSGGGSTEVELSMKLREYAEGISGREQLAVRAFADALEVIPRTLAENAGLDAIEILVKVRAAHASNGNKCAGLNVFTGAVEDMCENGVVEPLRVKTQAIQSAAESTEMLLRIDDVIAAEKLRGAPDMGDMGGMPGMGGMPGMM
# Thyrotropin receptor (Homo sapiens), sequence (P16473 whole entry, looked up): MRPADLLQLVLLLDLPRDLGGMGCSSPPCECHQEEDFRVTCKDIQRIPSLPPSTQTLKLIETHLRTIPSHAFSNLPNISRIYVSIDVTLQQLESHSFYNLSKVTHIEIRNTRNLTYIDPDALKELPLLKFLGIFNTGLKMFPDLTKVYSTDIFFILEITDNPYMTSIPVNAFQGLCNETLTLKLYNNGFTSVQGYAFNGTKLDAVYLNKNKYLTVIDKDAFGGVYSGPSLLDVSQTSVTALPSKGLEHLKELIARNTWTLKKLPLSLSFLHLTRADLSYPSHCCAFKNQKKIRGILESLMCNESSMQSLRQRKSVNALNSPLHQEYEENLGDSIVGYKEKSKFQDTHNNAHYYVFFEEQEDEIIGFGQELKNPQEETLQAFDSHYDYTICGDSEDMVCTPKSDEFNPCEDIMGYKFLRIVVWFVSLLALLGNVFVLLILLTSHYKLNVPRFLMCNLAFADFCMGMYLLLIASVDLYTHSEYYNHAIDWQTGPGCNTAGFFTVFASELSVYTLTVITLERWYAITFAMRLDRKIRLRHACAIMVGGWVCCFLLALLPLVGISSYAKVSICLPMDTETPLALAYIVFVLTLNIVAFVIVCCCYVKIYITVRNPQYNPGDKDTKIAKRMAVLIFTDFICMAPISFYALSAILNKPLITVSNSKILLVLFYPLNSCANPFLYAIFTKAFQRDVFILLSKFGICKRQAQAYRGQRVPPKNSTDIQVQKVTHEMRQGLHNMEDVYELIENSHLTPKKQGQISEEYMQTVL
# Thyrotropin-releasing hormone receptor (Homo sapiens), sequence (P34981 whole entry, looked up): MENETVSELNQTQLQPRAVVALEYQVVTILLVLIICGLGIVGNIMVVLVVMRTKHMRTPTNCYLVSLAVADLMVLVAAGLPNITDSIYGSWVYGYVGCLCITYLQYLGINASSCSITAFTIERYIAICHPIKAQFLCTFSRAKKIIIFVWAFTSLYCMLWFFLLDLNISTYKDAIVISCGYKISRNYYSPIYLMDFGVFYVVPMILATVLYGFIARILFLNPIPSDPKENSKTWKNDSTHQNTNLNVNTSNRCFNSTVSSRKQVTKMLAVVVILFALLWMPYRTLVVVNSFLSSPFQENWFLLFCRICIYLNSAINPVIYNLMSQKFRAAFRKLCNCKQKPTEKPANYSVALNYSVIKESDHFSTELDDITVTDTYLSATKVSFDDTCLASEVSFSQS
# D(1A) dopamine receptor (Homo sapiens), sequence (P21728 whole entry, looked up): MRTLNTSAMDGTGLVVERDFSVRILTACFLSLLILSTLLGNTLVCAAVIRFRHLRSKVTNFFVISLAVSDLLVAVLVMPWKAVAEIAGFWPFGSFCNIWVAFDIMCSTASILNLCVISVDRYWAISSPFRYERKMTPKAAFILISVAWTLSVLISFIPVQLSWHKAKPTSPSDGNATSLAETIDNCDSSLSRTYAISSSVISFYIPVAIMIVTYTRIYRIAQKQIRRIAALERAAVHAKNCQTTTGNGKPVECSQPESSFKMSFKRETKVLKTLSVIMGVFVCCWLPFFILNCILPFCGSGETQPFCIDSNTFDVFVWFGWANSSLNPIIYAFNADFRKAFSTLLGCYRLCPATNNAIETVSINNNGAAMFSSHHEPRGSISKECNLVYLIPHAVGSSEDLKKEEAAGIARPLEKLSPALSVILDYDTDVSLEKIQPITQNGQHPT
# Phosphoglycerate kinase, glycosomal (Trypanosoma brucei brucei), sequence (P07378 whole entry, looked up): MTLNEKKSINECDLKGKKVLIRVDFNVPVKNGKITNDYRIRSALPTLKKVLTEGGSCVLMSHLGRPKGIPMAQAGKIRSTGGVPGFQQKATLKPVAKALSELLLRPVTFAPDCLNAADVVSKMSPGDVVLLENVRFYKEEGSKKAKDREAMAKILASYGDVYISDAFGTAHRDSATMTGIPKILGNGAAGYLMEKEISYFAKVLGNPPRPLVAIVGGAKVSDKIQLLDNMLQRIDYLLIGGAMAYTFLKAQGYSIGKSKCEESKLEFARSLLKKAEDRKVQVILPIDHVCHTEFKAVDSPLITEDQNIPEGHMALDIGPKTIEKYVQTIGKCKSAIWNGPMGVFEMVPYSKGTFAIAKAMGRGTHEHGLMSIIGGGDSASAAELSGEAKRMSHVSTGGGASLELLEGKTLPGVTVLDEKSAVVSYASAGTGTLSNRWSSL
# ATP-dependent 6-phosphofructokinase (Trypanosoma brucei brucei), sequence (O15648 whole entry, looked up): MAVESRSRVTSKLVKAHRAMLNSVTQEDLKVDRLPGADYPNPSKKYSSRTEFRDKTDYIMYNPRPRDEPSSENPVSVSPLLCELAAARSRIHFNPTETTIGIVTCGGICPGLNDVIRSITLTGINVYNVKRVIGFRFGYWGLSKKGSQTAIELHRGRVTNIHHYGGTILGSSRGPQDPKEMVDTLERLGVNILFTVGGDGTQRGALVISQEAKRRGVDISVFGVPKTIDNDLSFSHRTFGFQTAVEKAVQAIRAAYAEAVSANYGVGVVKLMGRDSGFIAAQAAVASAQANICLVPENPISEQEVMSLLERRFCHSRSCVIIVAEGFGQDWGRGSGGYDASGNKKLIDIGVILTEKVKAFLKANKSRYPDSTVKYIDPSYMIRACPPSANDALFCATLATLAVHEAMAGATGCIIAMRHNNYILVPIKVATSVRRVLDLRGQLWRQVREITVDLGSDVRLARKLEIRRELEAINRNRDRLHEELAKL
# Transient receptor potential cation channel subfamily V member 1 (Homo sapiens), sequence (Q8NER1 whole entry, looked up): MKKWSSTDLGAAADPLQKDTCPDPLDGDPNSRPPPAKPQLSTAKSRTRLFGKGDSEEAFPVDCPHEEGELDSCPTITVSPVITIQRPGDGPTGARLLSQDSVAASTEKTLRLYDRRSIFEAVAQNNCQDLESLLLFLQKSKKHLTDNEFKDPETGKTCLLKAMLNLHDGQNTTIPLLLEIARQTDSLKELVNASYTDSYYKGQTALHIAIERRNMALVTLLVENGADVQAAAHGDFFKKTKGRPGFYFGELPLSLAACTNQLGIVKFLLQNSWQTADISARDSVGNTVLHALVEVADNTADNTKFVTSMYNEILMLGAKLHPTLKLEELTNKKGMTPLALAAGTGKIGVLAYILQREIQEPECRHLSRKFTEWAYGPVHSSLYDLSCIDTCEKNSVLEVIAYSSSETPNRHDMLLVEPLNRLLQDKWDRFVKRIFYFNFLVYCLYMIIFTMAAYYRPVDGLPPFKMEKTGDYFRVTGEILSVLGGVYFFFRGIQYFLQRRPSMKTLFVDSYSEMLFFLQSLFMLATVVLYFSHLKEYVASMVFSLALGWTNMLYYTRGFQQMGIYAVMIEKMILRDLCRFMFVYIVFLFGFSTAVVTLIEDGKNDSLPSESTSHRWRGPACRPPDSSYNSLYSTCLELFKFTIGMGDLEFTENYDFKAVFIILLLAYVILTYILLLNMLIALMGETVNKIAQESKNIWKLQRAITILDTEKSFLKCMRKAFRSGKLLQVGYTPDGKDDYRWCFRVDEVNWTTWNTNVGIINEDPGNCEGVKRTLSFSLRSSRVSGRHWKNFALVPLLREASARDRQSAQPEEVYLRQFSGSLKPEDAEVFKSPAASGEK
# Flap endonuclease 1 (Homo sapiens), sequence (P39748 whole entry, looked up): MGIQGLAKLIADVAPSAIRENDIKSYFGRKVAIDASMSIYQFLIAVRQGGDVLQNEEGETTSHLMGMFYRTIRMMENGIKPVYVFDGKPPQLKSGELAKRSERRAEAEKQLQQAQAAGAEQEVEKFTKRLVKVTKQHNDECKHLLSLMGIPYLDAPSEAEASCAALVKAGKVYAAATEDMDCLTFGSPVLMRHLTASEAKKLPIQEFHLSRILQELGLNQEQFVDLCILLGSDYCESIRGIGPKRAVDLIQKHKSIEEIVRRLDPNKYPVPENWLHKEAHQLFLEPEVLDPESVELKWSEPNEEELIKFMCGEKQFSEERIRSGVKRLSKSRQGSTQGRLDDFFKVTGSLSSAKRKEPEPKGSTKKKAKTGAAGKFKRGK
# Thioredoxin reductase 1, cytoplasmic (Rattus norvegicus), sequence (O89049 whole entry, looked up): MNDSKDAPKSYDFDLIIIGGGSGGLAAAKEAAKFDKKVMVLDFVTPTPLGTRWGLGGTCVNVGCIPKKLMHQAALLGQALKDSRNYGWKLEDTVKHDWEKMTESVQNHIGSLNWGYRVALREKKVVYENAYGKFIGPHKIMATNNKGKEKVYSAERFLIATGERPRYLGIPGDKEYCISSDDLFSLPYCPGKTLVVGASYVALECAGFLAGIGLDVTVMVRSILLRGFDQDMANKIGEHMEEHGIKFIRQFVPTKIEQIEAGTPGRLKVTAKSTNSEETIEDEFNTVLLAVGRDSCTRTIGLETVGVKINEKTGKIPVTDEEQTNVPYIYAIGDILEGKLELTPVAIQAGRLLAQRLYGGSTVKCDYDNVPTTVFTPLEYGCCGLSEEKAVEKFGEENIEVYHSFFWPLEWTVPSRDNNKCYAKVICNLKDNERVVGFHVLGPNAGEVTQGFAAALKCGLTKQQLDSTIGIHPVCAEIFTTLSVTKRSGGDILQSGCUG
smiles,measurement,setting,value
CC(C)C(Br)C(=O)NC(N)=O (stereo not given),Potency,[1],inactive
COC(=O)C1=C(C)NC(C)=C(C(=O)OC)C1c1ccccc1[N+](=O)[O-],Potency,[2],35.5 µM (active)
same,Potency,[3],2.59 µM (active)
same,Potency,[4],18.3 µM (active)
O=C1CC2(CCCC2)CC(=O)N1CCCCN1CCN(c2ncccn2)CC1,Potency,[2],inactive
C[N+](C)(C)CCOC(=O)C(O)(c1ccccc1)c1ccccc1,Potency,[1],inactive
CCOC(=O)Nc1ccc(NCc2ccc(F)cc2)nc1N,Potency,[5],10.6 µM (active)
same,outcome,[6],inactive
same,Potency,[2],39.8 µM (active)
ClC1=C(Cl)C2(Cl)C(CBr)CC1(Cl)C2(Cl)Cl (stereo not given),Potency,[1],inactive
OC(O)C(Cl)(Cl)Cl,Potency,[1],inactive
CCCCCCCCC(=O)NCc1ccc(O)c(OC)c1,outcome,[7],inactive
same,outcome,[8],inactive
same,outcome,[9],inactive
COc1ccc(C(=O)N2CCCC2=O)cc1,outcome,[10],inactive
same,Potency,[5],inactive
same,Potency,[2],inactive
same,outcome,[11],inactive
same,outcome,[12],inactive
same,outcome,[7],inactive
same,outcome,[13],inactive
same,Potency,[3],inactive
same,Potency,[14],inactive
same,outcome,[15],inactive
same,Potency,[4],inactive
same,activation,[16],0.812% (inactive)
same,outcome,[17],inactive
same,viability change,[17],-4.73%
same,outcome,[8],inactive
same,outcome,[9],inactive
same,outcome,[18],inactive
same,outcome,[19],inactive
Oc1c(Br)cc(Br)cc1Br,Potency,[1],inactive
C[N+]1(CCC(C(N)=O)(c2ccccc2)c2ccccc2)CCCCC1,Potency,[1],inactive
Brc1c(NC2=NCCN2)ccc2nccnc12,Potency,[5],16.8 µM (active)
same,outcome,[6],inactive
CN1C[C@H](C(=O)N[C@]2(C)O[C@@]3(O)[C@@H]4CCCN4C(=O)[C@H](Cc4ccccc4)N3C2=O)C[C@@H]2c3cccc4[nH]cc(c34)C[C@H]21,Potency,[3],inactive
same,Potency,[14],8.91 µM (active)
CNC(=O)Oc1cccc2ccccc12,Potency,[1],inactive
CC[C@H]1CN2CCc3cc(OC)c(OC)cc3[C@@H]2C[C@@H]1C[C@H]1NCCc2cc(OC)c(OC)cc21,outcome,[6],inactive
same,outcome,[15],inactive
same,Potency,[4],0.259 µM (active)
OC(c1ccccc1)(c1ccccc1)C1CCNCC1,Potency,[1],inactive
COC(=O)C1=CCCN(C)C1,outcome,[10],inactive
same,Potency,[5],inactive
same,outcome,[6],inactive
same,Potency,[2],inactive
same,outcome,[11],inactive
same,outcome,[12],inactive
same,outcome,[13],inactive
same,Potency,[3],inactive
same,Potency,[14],inactive
same,outcome,[15],inactive
same,Potency,[4],inactive
same,outcome,[17],inactive
same,viability change,[17],-1.14%
same,outcome,[20],inactive
same,outcome,[8],inactive
same,outcome,[9],inactive
same,outcome,[18],inactive
same,outcome,[19],inactive
COP(=S)(OC)Oc1ccc(Sc2ccc(OP(=S)(OC)OC)cc2)cc1,Potency,[1],inactive
NC(N)=NC(=O)c1nc(Cl)c(N)nc1N,outcome,[10],inactive
same,outcome,[6],inactive
O=C(O)c1nn(Cc2ccc(Cl)cc2Cl)c2ccccc12,outcome,[10],inactive
same,Potency,[5],inactive
same,outcome,[6],inactive
same,Potency,[2],inactive
same,outcome,[11],inactive
same,outcome,[12],inactive
same,outcome,[7],inactive
same,outcome,[13],inactive
same,Potency,[3],inactive
same,Potency,[14],inactive
same,Potency,[1],inactive
same,outcome,[15],inactive
same,Potency,[4],inactive
same,activation,[16],0.438% (inactive)
same,outcome,[20],inactive
same,outcome,[8],inactive
same,outcome,[9],inactive
same,outcome,[18],inactive
same,outcome,[19],inactive
O=c1n(Cl)c(=O)n(Cl)c(=O)n1Cl,Potency,[1],inactive
CCN(Cc1ccc(Cl)nc1)/C(=C/[N+](=O)[O-])NC,Potency,[1],inactive
CCNC(=O)NCc1cccc(Cl)c1,Potency,[1],15.8 µM (active)
CC(C)(C)OC(=O)c1ncn2c1[C@@H]1CCCN1C(=O)c1c(Br)cccc1-2,Potency,[1],inactive
CC(N)C(=O)OC(C)(C)Cc1ccc(Cl)cc1 (stereo not given),outcome,[12],inactive
same,outcome,[7],inactive
same,outcome,[8],inactive
same,outcome,[9],inactive
Nc1ccc(N)cc1,Potency,[1],inactive
CCC1(CC)C(=O)NC(=O)NC1=O,Potency,[1],inactive
NC(N)=NCCC[C@H](N)C(=O)O,outcome,[6],inactive
same,Potency,[2],inactive
Oc1ccc2[nH]cc(CCCCN3CC=C(c4ccccc4)CC3)c2c1,Potency,[1],inactive
c1ccc2nc(N3CCNCC3)ccc2c1,outcome,[12],inactive
same,activation,[16],-0.562% (inactive)
same,outcome,[8],inactive
same,outcome,[9],inactive
NC(=O)OCCCc1ccccc1,Potency,[1],inactive
C[N+](C)(C)CCCCCCCCCC[N+](C)(C)C,outcome,[6],inactive
C[C@]12Cc3nonc3C[C@@H]1CC[C@@H]1[C@@H]2CC[C@@]2(C)[C@H]1CC[C@]2(C)O,Potency,[1],inactive
Clc1ccc(CO/N=C(\Cn2ccnc2)c2ccc(Cl)cc2Cl)c(Cl)c1,Potency,[1],inactive
NC(N)=N/N=C/c1c(Cl)cccc1Cl,Potency,[3],inactive
NC(=O)CN1CCCC1=O,outcome,[10],inactive
same,Potency,[5],inactive
same,outcome,[6],inactive
same,Potency,[2],inactive
same,outcome,[11],inactive
same,outcome,[12],inactive
same,outcome,[13],inactive
same,Potency,[3],inactive
same,Potency,[14],inactive
same,Potency,[1],inactive
same,outcome,[15],inactive
same,Potency,[4],inactive
same,activation,[16],-0.312% (inactive)
same,outcome,[17],inactive
same,viability change,[17],-6.84%
same,outcome,[20],inactive
same,outcome,[8],inactive
same,outcome,[9],inactive
same,outcome,[18],inactive
same,outcome,[19],inactive
